This note sets out measurements from PubChem BioAssay (NCATS).

Test [1] is described as follows: qHTS of pediatric cancer cell lines to identify multiple opportunities for drug repurposing: Primary screen for TC32 cells (AID 1347089). Further: nearly all actives have a fitted effect of over 60% in size. The method in brief: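 TC32 cells, 500-1,000/well in growth medium, compound-treated 48 h at 37 °C; viability from CellTiter-Glo luminescence. Primary screen: MIPE 11-point (0.78 nM–46 µM final), NPC 8-point (0.59 nM–46 µM final); confirmatory at 11-point dilutions.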
(In general: In qHTS, concentration-response curves come from the screen itself.)

Test [2] can be described thus: qHTS of pediatric cancer cell lines to identify multiple opportunities for drug repurposing: Primary screen for DAOY cells (AID 1347090). Further: nearly all actives have a fitted effect of over 55% in size. The essentials:
(§1)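 Eight- or eleven-point concentration series, 48 h treatment at 37 degrees C in growth media; readout CellTiter-Glo luminescence. Potency and efficacy were taken from the concentration-response curves.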

Test [3] can be described thus: qHTS of pediatric cancer cell lines to identify multiple opportunities for drug repurposing: Primary screen for SJ-GBM2 cells (AID 1347091). The essentials:
as §1

The nature of test [4]: qHTS of pediatric cancer cell lines to identify multiple opportunities for drug repurposing: Primary screen for A673 cells (AID 1347092). Further: nearly all actives have a fitted effect of over 45% in size. The method in brief: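 A673 cells (500-1,000 cells/well) were treated 48 hours at 37 degrees C with compounds at 11-point (0.78 nM to 46 µM) or 8-point (0.59 nM to 46 µM) dilutions. Viability read by CellTiter-Glo luminescence; concentration-response curves fitted.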

The nature of test [5]: qHTS of pediatric cancer cell lines to identify multiple opportunities for drug repurposing: Primary screen for SK-N-MC cells (AID 1347093). The essentials: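 Metabolically active cells were quantified by ATP-dependent luminescence (CellTiter-Glo, 15 min at room temperature) following 48 h treatment. Cells had been plated at 500-1,000 per well and settled for 5 h beforehand.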

Test [6] can be described thus: qHTS of pediatric cancer cell lines to identify multiple opportunities for drug repurposing: Primary screen for BT-37 cells (AID 1347094). The method in brief:
(§2)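 Quantitative HTS format: each compound titrated (MIPE 11 points from 0.78 nM, NPC 8 points from 0.59 nM) onto cells plated 5 hours earlier. After 48 h at 37 degrees C, CellTiter-Glo luminescence was recorded.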

Test [7] is described as follows: qHTS of pediatric cancer cell lines to identify multiple opportunities for drug repurposing: Primary screen for NB-EBc1 cells (AID 1347095). The method in brief: as §2
Test [8] can be described thus: qHTS of pediatric cancer cell lines to identify multiple opportunities for drug repurposing: Primary screen for U-2 OS cells (AID 1347096). Further: nearly all actives have a fitted effect of over 50% in size. The essentials:
(§3)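 Cells (500-1,000/well) in growth media were settled 5 h at 37 degrees C, then given compounds for 48 h. Viability was read as CellTiter-Glo luminescence. Primary runs used MIPE at 11 points (0.78 nM-46 µM) and NPC at 8 points (0.59 nM-46 µM); follow-ups used 11 points.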

Test [9] in a line: qHTS of pediatric cancer cell lines to identify multiple opportunities for drug repurposing: Primary screen for Saos-2 cells (AID 1347097). Further: nearly all actives have a fitted effect of over 40% in size. The essentials: as §2
The nature of test [10]: qHTS of pediatric cancer cell lines to identify multiple opportunities for drug repurposing: Primary screen for SK-N-SH cells (AID 1347098). Further: nearly all actives have a fitted effect of over 65% in size. The method in brief: (§4)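 Cells (500-1,000/well) rested 5 h, then received compounds for 48 h; metabolically active cells were measured by CellTiter-Glo luminescence. Final concentrations spanned up to 46 µM (MIPE, 11-point) or 0.59 nM-46 µM (NPC, 8-point) in primary screens, 11-point in follow-ups.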

Test [11] in a line: qHTS of pediatric cancer cell lines to identify multiple opportunities for drug repurposing: Primary screen for NB1643 cells (AID 1347099). Further: nearly all actives have a fitted effect of over 50% in size. The method in brief: as §2
The nature of test [12]: qHTS of pediatric cancer cell lines to identify multiple opportunities for drug repurposing: Primary screen for LAN-5 cells (AID 1347100). The method in brief:
as §3

A short description of test [13]: qHTS of pediatric cancer cell lines to identify multiple opportunities for drug repurposing: Primary screen for OHS-50 cells (AID 1347103). Further: nearly all actives have a fitted effect of over 40% in size. The essentials:
as §4

Test [14] in a line: qHTS of pediatric cancer cell lines to identify multiple opportunities for drug repurposing: Primary screen for BT-12 cells (AID 1347101). Further: nearly all actives have a fitted effect of over 25% in size. The method in brief: as §4
Test [15] is described as follows: qHTS of pediatric cancer cell lines to identify multiple opportunities for drug repurposing: Primary screen for Rh18 cells (AID 1347102). Further: nearly all actives have a fitted effect of over 65% in size. The method in brief: as §3
The nature of test [16]: qHTS of pediatric cancer cell lines to identify multiple opportunities for drug repurposing: Primary screen for RD cells (AID 1347104). Further: nearly all actives have a fitted effect of over 55% in size. The method in brief:
as §2

Inconclusive results are not listed. Values without a mark were called inactive. Active and inactive are the calls of the source. The call rests on the fitted dose curve; in most records, active means well fitted curve in the direction sought with a large enough effect; inconclusive means small, poorly fitted or top-dose-only effect, or another doubt; inactive means no such curve, though single readings can be large; an effect the other way counts as inactive or inconclusive.
Potency means the concentration at half of the fitted maximal effect.

As to `NC(=O)Nc1cc(-c2cccc(F)c2)sc1C(=O)N[C@H]1CCCNC1`, the Potency in test [1] is 2340 nM (active); in [2], 1870 nM (active); in test [3], 235 nM (active); in test [4] it was 187 nM (active); in test [5], 37.2 nM (active); in test [6], 485 nM (active). The Potency in test [7] is 296 nM (active); in [8] it was 935 nM (active); in [9], 1320 nM (active); in test [10], 1710 nM (active); in test [11], 526 nM (active); in test [12] it was 469 nM (active). In test [13], the Potency is 172 nM (active).
`CNC(=O)c1nn(C)c2c1C(C)(C)Cc1cnc(Nc3ccc(N4CCN(C)CC4)cc3)nc1-2`: the Potency in test [1] is 2620 nM (active); in [2] it was 11800 nM (active); in test [3], 1870 nM (active); in [4] it was 2960 nM (active); in test [5], 590 nM (active); in test [6], 1720 nM (active). The Potency in [7] was 2350 nM (active); in test [8], 5900 nM (active); in test [9], 2350 nM (active); in [10], 1710 nM (active); in test [11] it was 743 nM (active); in test [12] it was 662 nM (active). The Potency in [14] is 6850 nM (active); in [15], 3320 nM (active); in [13], 1530 nM (active); in test [16] it was 3720 nM (active).
As for `COc1ccc(-n2nc(C(N)=O)c3c2C(=O)N(c2ccc(N4CCCCC4=O)cc2)CC3)cc1`, the Potency entry in test [1], in test [2], in test [3], in test [5], in test [7] and in test [8] was “inactive” in each case. Also, the Potency entry in test [9], in test [10], in test [11], in test [12], in test [13] and in test [16] was “inactive” each time. In addition, the results for the Potency in test [4] and in [6] were 9350 nM (active) and 12200 nM (active), respectively.
Consider `CC1COC2(CCN(c3nc(=O)c4cc(C(F)(F)F)cc([N+](=O)[O-])c4s3)CC2)O1` (centres undefined), for which the Potency result in test [1], in [2], in [3], in test [4], in test [5] and in [6] was “inactive” each time. The Potency entry in test [7], in [8], in test [9], in [10], in test [11] and in test [12] was “inactive” each time. Further, the Potency entry in test [14], in [15] and in [13] was “inactive” each time.
For the compound `CCn1cc(-c2ccnc3[nH]c(-c4cccc(CN(C)C)c4)cc23)c(-c2ccc(NC(=O)N(C)C)cc2)n1`, the Potency is 104 nM (active) in [1]; 5900 nM (active) in test [2]; 83.3 nM (active) in test [3]; 4690 nM (active) in test [4]; 46.9 nM (active) in [5]; 19300 nM (active) in test [6]. Also, the Potency was 469 nM (active) in test [7]; 18700 nM (active) in [8]; 3720 nM (active) in test [9]; 3040 nM (active) in test [10]; 3320 nM (active) in test [11]; 26.4 nM (active) in [12]. Moreover, the Potency in [15] was 16600 nM (active); in test [13], 3850 nM (active); in [16] it was 10500 nM (active).
As to `Nc1ccccc1NC(=O)c1ccc(CNc2nccc(-c3cccnc3)n2)cc1`, the Potency in [1] was 6580 nM (active); in test [2] it was 7430 nM (active); in [3] it was 2350 nM (active); in test [4], 2350 nM (active); in [5], 187 nM (active); in test [6], 3060 nM (active). Further, the Potency was 743 nM (active) in test [7]; 4690 nM (active) in test [8]; 2350 nM (active) in test [9]; 2410 nM (active) in test [10]; 296 nM (active) in test [11]; 743 nM (active) in [12]. The Potency in [14] is 4850 nM (active); in [15], 2090 nM (active); in test [13], 968 nM (active); in test [16] it was 2960 nM (active).
On to `Cn1c2cc(S(C)=O)sc2c2cnn(Cc3cccc(N)c3)c(=O)c21` (centres undefined), for which the Potency entry in [1], in test [2], in test [3], in test [4], in [5] and in test [6] was “inactive” in each case. The Potency result in test [7], in test [8], in test [11], in [12], in test [14] and in test [15] was “inactive” each time. The Potency entry in test [13] and in test [16] was “inactive” throughout.
On to `CC(C)C[C@H](NC(=O)CNC(=O)c1cc(Cl)ccc1Cl)B(O)O`, for which the Potency in [1] was 2940 nM (active); in test [2], 235 nM (active); in test [3], 187 nM (active); in test [4] it was 1480 nM (active); in test [5], 148 nM (active); in [6], 485 nM (active). For the same compound, the Potency in test [7] was 526 nM (active); in test [8], 743 nM (active); in test [9], 18700 nM (active); in [10], 383 nM (active); in test [11], 590 nM (active); in [12], 132 nM (active). In addition, the Potency is 344 nM (active) in [14], 6110 nM (active) in test [13] and 1320 nM (active) in test [16].
Take `O=C(CCCCCCNC(=O)c1cnc(N(c2ccccc2)c2ccccc2)nc1)NO`: the Potency in test [1] is 18600 nM (active); in test [2] it was 18700 nM (active); in test [3], 5260 nM (active); in test [4], 9350 nM (active); in test [5], 2960 nM (active); in test [6] it was 15300 nM (active). Moreover, the Potency in [7] is 4180 nM (active); in test [9], 11800 nM (active); in test [10] it was 10800 nM (active); in test [11], 3720 nM (active); in test [12], 4690 nM (active); in [14], 17200 nM (active). Besides, the results for the Potency in test [13] and in test [16] were 6850 nM (active) and 13200 nM (active), respectively. The Potency result in [8] was “inactive”.
In the case of `CC(NCc1ccc2c(c1)nc(NC(=O)c1ccc(-c3cn[nH]c3)s1)n2CC(C)(C)O)C(C)(C)C` (centres undefined), the Potency in test [1] was 2620 nM (active); in [2] it was 2960 nM (active); in test [3], 296 nM (active); in [4], 187 nM (active); in test [5], 743 nM (active); in test [6] it was 485 nM (active). Further, the Potency was 418 nM (active) in [7]; 1180 nM (active) in test [8]; 743 nM (active) in [9]; 961 nM (active) in test [10]; 372 nM (active) in test [11]; 132 nM (active) in test [12]. Also, the Potency in test [14] is 968 nM (active); in test [15], 1660 nM (active); in test [13], 485 nM (active); in test [16], 1050 nM (active).
